KB-V1 MDR tox – qHTS assay for MDR1-selective chemotherapeutics: Primary screen using the drug-selected MDR subline cells KB-V1. Potency, µM (series often up to 46.1 µM), hits mostly cytotoxic. AID 1347076, 2019. 400,000 compounds, 3.4% hits. KB-V1 MDR cells viability, CellTiter-Glo, 72 h; also: nearly all actives have a fitted effect of over 60% in size
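In this primary screen, KB-V1 cells overexpressing P-gp are incubated with library compounds (lowest to highest concentration) for 72 h at 37 degrees C before a luminescent ATP viability read.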
SW480 rereplic – A quantitative high throughput screen for small molecules that induce DNA re-replication in SW480 colon adenocarcinoma cells. AID 624297, 2012. Potency, µM (series often up to 46.1 µM), most hits filed as activators. 340,000 compounds, 1.8% hits. SW480 DNA re-replication, Hoechst DNA content imaging, 48 h; also: nearly all actives have a fitted effect of over 55% in size
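Treated cells incubate 48 hr (37 C, 5% CO2), are stained 40 min with Hoechst, and nuclear fluorescence is enumerated; a rise in nuclei with high DNA signal marks re-replication.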
VP16 counter – VP16 counterscreen qHTS for inhibitors of ROR gamma transcriptional activity. Drosophila S2 Gal4-VP16 UAS-luciferase, luminescence, 20 h. Potency, µM (highest dose often 53.6 µM), actives largely listed as inhibitors. 310,000 compounds, 3.5% hits. AID 2546, 2010;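 also: Gal4-VP16 expression switched on by copper sulfate through the metallothionein promoter; nearly all actives have a fitted effect of over 50% in size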
MCF10A rereplic – A quantitative high throughput screen for small molecules that induce DNA re-replication in MCF 10a normal breast cells; MCF 10A DNA re-replication, Hoechst nuclear intensity, 48 h; Potency, µM (titrated, usually from 46.1 µM), most hits filed as activators; 350,000 compounds, 2.9% hits; also: nearly all actives have a fitted effect of over 50% in size
KB-3-1 cytotox – qHTS assay for MDR1-selective chemotherapeutics: Primary screen using the parental adenocarcinoma cell KB-3-1; KB-3-1 viability, CellTiter-Glo ATP luminescence, 72 h; Potency, µM (top dose mostly 46.1 µM), actives largely listed as cytotoxic; 400,000 compounds, 1.4% hits; AID 1347075, 2019; also: nearly all actives have a fitted effect of over 60% in size
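Parental KB-3-1 viability, qHTS format: 72 h compound exposure, 37 °C; CellTiter-Glo; media-only wells and DMSO plates as controls; concentration-effect fits on corrected data.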
RORgamma inh – qHTS for inhibitors of ROR gamma transcriptional activity | Drosophila S2 Gal4-RORgamma UAS-luciferase reporter, 20 h | Potency, µM (series often up to 53.6 µM), actives largely listed as inhibitors | Nuclear receptor ROR-gamma (Mus musculus), P51450 | 310,000 compounds, 5.4% hits; also: nearly all actives have a fitted effect of over 60% in size
Target sequence (P51450 whole entry, looked up, the tested form may be a part): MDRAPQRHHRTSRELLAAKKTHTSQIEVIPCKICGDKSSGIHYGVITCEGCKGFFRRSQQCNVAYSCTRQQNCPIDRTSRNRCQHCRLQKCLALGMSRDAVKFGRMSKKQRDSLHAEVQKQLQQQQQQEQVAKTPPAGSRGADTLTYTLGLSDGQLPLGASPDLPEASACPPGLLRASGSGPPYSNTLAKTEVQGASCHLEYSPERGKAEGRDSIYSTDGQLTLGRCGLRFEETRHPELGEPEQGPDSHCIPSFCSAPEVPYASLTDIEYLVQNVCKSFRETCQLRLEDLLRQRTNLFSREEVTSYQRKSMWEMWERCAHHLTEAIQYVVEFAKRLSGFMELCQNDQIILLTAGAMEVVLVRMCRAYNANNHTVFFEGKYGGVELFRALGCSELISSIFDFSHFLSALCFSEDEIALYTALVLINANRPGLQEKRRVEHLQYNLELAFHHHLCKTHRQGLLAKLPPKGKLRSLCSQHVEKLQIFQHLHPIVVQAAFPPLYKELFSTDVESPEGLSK
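Luminescence from a UAS-regulated Photinus luciferase reporter in stably transfected Drosophila Schneider cells is measured; decreased signal marks ROR gamma inhibition. Fusion expression is induced by 700 uM copper sulfate for 20 hr.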
Numbers stand for hits; [ ] = dose if it differs, or a comment. Shown are actives, neighbours in structure and some others; about 10% of the full set was active somewhere. Calls follow the shape of the dose curve; as a rule, active = well fitted curve in the direction sought with a large enough effect; inconclusive = small, poorly fitted or top-dose-only effect, or another doubt; inactive = no such curve, though single readings can be large; an effect the other way counts as inactive or inconclusive.

O=c1c2c(nc3c(-c4ccc(Cl)cc4)c[nH]n13)CCCC2 was read as KB-V1 MDR tox inactive, SW480 rereplic inactive[9.22 µM], VP16 counter 6.31µM, MCF10A rereplic inactive, KB-3-1 cytotox inconclusive and RORgamma inh 2.24µM.
`CCC1(CC)C(=O)C2=C3C1[C@H](C(=O)OC)CC(C(=O)OC)C[C@H]3[C@H]1C(=O)N(C)C(=O)[C@H]1[C@H]2C` (some centres not stated) gave VP16 counter inactive and RORgamma inh inactive.
`COc1ccccc1Cn1c(=S)[nH]c2cc(C(=O)N3CCCC(C)C3)ccc2c1=O` (configuration not stated) gave KB-V1 MDR tox inactive and KB-3-1 cytotox 21µM.
Screening O=C(COC(=O)c1c2c(nc3ccccc13)/C(=C/c1ccco1)CC2)NC1CCCC1 returned KB-V1 MDR tox 16.4µM, SW480 rereplic 13µM, VP16 counter inactive, MCF10A rereplic 7.31µM, KB-3-1 cytotox inactive and RORgamma inh inactive.
For Cc1ccccc1C(=O)N1CCN(c2ccccn2)CC1 the results were KB-V1 MDR tox inactive, SW480 rereplic inactive, VP16 counter inactive, MCF10A rereplic inactive, KB-3-1 cytotox inactive and RORgamma inh inactive.
`CCOc1ccc(NS(=O)(=O)c2ccc(C(=O)N(C)CCc3ccc(OC)c(OC)c3)cc2)cc1` gave KB-V1 MDR tox inactive, SW480 rereplic inactive, VP16 counter 7.1µM, MCF10A rereplic inactive, KB-3-1 cytotox inactive and RORgamma inh inconclusive.
O=C1/C(=C/c2ccccc2)CN(C(=O)CCN2CCOCC2)C/C1=C\c1ccccc1 was read as KB-V1 MDR tox inconclusive, SW480 rereplic inconclusive, MCF10A rereplic 2.3µM and KB-3-1 cytotox inactive.
Screening COc1cccc2sc(NN)nc12 returned KB-V1 MDR tox inactive, SW480 rereplic inactive, VP16 counter 22µM, MCF10A rereplic inactive, KB-3-1 cytotox inactive and RORgamma inh 13µM.
For CO/N=C/c1ccc(N2CCN(C(=O)c3ccc(F)cc3)CC2)c([N+](=O)[O-])c1 the results were KB-V1 MDR tox 16µM, SW480 rereplic inactive, VP16 counter 8.9µM, MCF10A rereplic inactive, KB-3-1 cytotox inactive and RORgamma inh inconclusive.
Screening CCCCCNC(=O)C1C(=O)Nc2ccccc2C(=O)N1c1ccc(OC)cc1 (configuration not stated) returned KB-V1 MDR tox inactive and KB-3-1 cytotox inactive.
For CCc1c(C)nc2ncnn2c1NCCc1ccc(OC)c(OC)c1 the results were KB-V1 MDR tox 9.2µM, SW480 rereplic inactive, VP16 counter inactive, MCF10A rereplic inactive, KB-3-1 cytotox 23µM and RORgamma inh inconclusive.
For N#Cc1ccc(/C=C/C(=O)c2ccco2)cc1 the results were KB-V1 MDR tox inactive, SW480 rereplic inconclusive, VP16 counter inconclusive, MCF10A rereplic inconclusive, KB-3-1 cytotox inactive and RORgamma inh inconclusive.
For O=c1c2ccccc2nc(SCc2ccc([N+](=O)[O-])cc2)n1CCCO the results were KB-V1 MDR tox 2.9µM, SW480 rereplic inactive, VP16 counter inactive, MCF10A rereplic inactive, KB-3-1 cytotox inactive and RORgamma inh inactive.
Screening Cc1ccc2[nH]c3c(=S)nc[nH]c3c2c1 returned KB-V1 MDR tox inconclusive, SW480 rereplic inactive, VP16 counter inconclusive, MCF10A rereplic inactive, KB-3-1 cytotox inactive and RORgamma inh 13µM.
Screening COc1ccc(NC(=O)CSc2nncn3c2cc2oc(C)cc23)cc1OC returned KB-V1 MDR tox inconclusive and KB-3-1 cytotox inactive.
Cc1ccc(CNC(=O)c2cc(NS(=O)(=O)c3ccc(C)cc3)ccn2)cc1 was read as KB-V1 MDR tox inactive and KB-3-1 cytotox inactive.
For C=CCn1c(SCC(=O)Nc2ccc(N3CCOCC3)cc2)nc2ccccc2c1=O the results were KB-V1 MDR tox inactive, SW480 rereplic inactive, VP16 counter inactive, MCF10A rereplic inactive, KB-3-1 cytotox inactive and RORgamma inh inactive.
Screening Cc1occc(=O)c1OCc1ccccc1 returned KB-V1 MDR tox inactive, SW480 rereplic inactive, VP16 counter inactive, MCF10A rereplic inactive, KB-3-1 cytotox inactive and RORgamma inh inactive.
Screening Cn1c(=NC(=O)CCl)sc2ccccc21 returned KB-V1 MDR tox inconclusive, SW480 rereplic inconclusive, VP16 counter inconclusive, MCF10A rereplic 14.6µM, KB-3-1 cytotox inactive and RORgamma inh inconclusive.
`CN1c2ccccc2N(C)C1c1ccc2c(c1)OCO2` gave KB-V1 MDR tox inactive, SW480 rereplic inactive, VP16 counter inactive, MCF10A rereplic inactive, KB-3-1 cytotox 5.8µM and RORgamma inh inactive.
`Cc1ccc(C(=O)NCCn2cc(SCC(=O)N3CCOCC3)c3ccccc32)cc1` gave KB-V1 MDR tox inactive, SW480 rereplic inactive, VP16 counter inactive, MCF10A rereplic inactive, KB-3-1 cytotox inactive and RORgamma inh 12.6µM.
For Cc1ccc(Cc2c(C)nc3nc(SCC(=O)NCc4ccco4)nn3c2C)cc1 the results were KB-V1 MDR tox 8.2µM, SW480 rereplic inconclusive, VP16 counter inactive, MCF10A rereplic 6.51µM, KB-3-1 cytotox 4.61µM and RORgamma inh inactive.
For Cc1cccc(N2CCN(C(=O)C3CCN(c4ncnc5c4nc4n5CCCCC4)CC3)CC2C)c1 (configuration not stated) the results were KB-V1 MDR tox inconclusive, SW480 rereplic inconclusive, VP16 counter inactive, MCF10A rereplic 15µM, KB-3-1 cytotox inconclusive and RORgamma inh inconclusive.
O=C(/C=C/[C@H]1O[C@@H](n2ccc(=O)[nH]c2=O)[C@H](O)[C@@H]1O)NCc1cccc2ccccc12 was read as KB-V1 MDR tox inactive and KB-3-1 cytotox inactive.
For Cc1cc(C)n(-c2ccc(C(=O)Nc3ccc(C)c(S(=O)(=O)N(C)C)c3)cc2)n1 the results were KB-V1 MDR tox inconclusive, SW480 rereplic inactive, VP16 counter 17.8µM, MCF10A rereplic inactive, KB-3-1 cytotox inactive and RORgamma inh inactive.
`O=C(c1ccco1)N1CCN(CC(=O)N2CCCc3c2c(=O)oc2ccc(O)cc32)CC1` gave KB-V1 MDR tox inactive, SW480 rereplic inactive, VP16 counter inactive, MCF10A rereplic inactive, KB-3-1 cytotox inactive and RORgamma inh inactive.
Screening Cc1ccc(-c2sc(C(=O)NN)c(C)c2C#N)cc1 returned KB-V1 MDR tox inactive, SW480 rereplic inactive, VP16 counter 7.08µM, MCF10A rereplic inactive, KB-3-1 cytotox inactive and RORgamma inh 4.47µM.
For Cc1ccc(-c2nnc(SCC(=O)NCc3ccccc3)o2)cc1 the results were KB-V1 MDR tox inactive and KB-3-1 cytotox inactive.

Screening data deposited in PubChem BioAssay by National Center for Advancing Translational Sciences (NCATS).
